Records with an inconclusive call do not appear. The source made the active and inactive calls. Calls come from the whole dose curve; as a rule, active = well fitted cell-killing curve with a large enough effect; inconclusive = small, poorly fitted or top-dose-only effect, or effect the other way; inactive = no such curve, though single readings can be large or run the other way.
Test: Viability qHTS for spleen associated tyrosine kinase inhibitor (SYKi) drug resistant MV4-11 cells (AID 1963824); note: nearly all actives have a fitted effect of over 35% in size
Conditions: SYKi-resistant MV4-11 viability, CellTiter-Glo, 72 h; series mostly up to 45 µM
How it was run: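 SYK-inhibitor-resistant MV4-11 AML cells were seeded at 500 per well onto compound and cultured 72 hours (37 °C, 5% CO2). CellTiter-Glo was then added, and after 10 min at room temperature, luminescence gave viability.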
Potency is the fitted concentration of half-maximal effect.

Row | SMILES | Potency
1 | CC(=O)OC1CC2C3(C)CCC(OC(=O)CC(=O)O)C(C)(C)C3CCC2(C)C2(C)CCC(C3(C)CCC(=O)O3)C12 (configuration not stated) | 6.32 µM (active)
2 | CN(C(=O)CNC(=O)/C=C/c1cccc(Cl)c1)C1CCS(=O)(=O)CC1 | 0.468 µM (active)
3 | COc1cc(O)c2c(=O)c(O)c(-c3ccc(O)c(O)c3)oc2c1 | 8.2 µM (active)
4 | COc1ccc(C[C@H]2COC(=O)[C@@H]2Cc2ccc(O[C@@H]3O[C@H](CO)[C@@H](O)[C@H](O)[C@H]3O)c(OC)c2)cc1OC | 1.42 µM (active)
5 | CCOC(=O)Nc1nc2ccccc2[nH]1 | 10.3 µM (active)
6 | COc1ccc(Cl)cc1NC(=O)Nc1cc(C)nc2ccccc12 | 14.6 µM (active)
7 | CCOC(=O)c1sc(NC(=O)[C@H](C(C)C)n2c(=O)[nH]c3ccccc3c2=O)nc1C | 16.4 µM (active)
8 | CC(C)Oc1ccc(-c2cnc3c(-c4ccnc5ccccc45)cnn3c2)cc1 | 4.11 µM (active)
9 | COc1c(C(C)C)c(O)c(O)c2c1C(OC)[C@H]1OC(=O)[C@@]23CCCC(C)(C)[C@H]13 (some centres not stated) | 14.3 µM (active)
10 | C=C1C(=O)O[C@@H]2/C=C(/C)[C@@H](OC(C)=O)C/C=C(\C)C[C@@H](OC(=O)/C(=C/CO)CO)[C@@H]12 | 3.55 µM (active)
11 | CO[C@H]1/C=C/[C@@](C)(O)/C=C/C(=O)O[C@H](C)[C@@H](C)CC/C=C/1C | 12.8 µM (active)
12 | CCC(C)C(=O)O[C@H]1CCC=C2C=C[C@H](C)[C@H](CC[C@@H](O)C[C@@H](O)CC(=O)O)[C@H]21 (some centres not stated) | 10 µM (active)
